Among all 37,000 compounds or so, about 290 (0.78%) were called active. About 10% were inconclusive and are not listed.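 Rule for the calls: active = mean inhibition of at least 10% in the main channel, exceeding the control channel by a set limit; inconclusive = inhibition of 10% or more but channel gap under a set limit; inactive = mean inhibition below 10%.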 The entries come from a sample that favours actives as a whole.
Test: inhibitors of DUX4-driven ZSCAN4 reporter expression, primary screen, 293T cells, Gaussia and Italica luciferase (AID 1224904);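 for activity change, negative = inhibition: 0% = median of neutral control wells and -100% = median of positive control wells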
Conditions: 293T-iDUX4 ZSCAN4-Gaussia luciferase reporter, 24 h, stronger effect = lower value, concentration not given here; for Gaussia minus Italica difference: measured here: selective DUX4 reporter inhibition
[1] = measured here: Italica tet-on control reporter

Compound | activity change, negative = inhibition | activity change, negative = inhibition [1] [%] | Gaussia minus Italica difference [%]
CO[C@@H]1CC[C@@H]2CCOc3c(C#N)cccc3C(=O)N(C)C[C@@H](C)C(=O)N(C)C[C@@H]1O2 | -3.12% (inactive) | -1.5 | -1.62
C[C@@H]1CN([C@@H](C)CO)C(=O)c2c(c3ccccc3n2C)-c2ccccc2CO[C@H]1CN(C)Cc1cccc(C(=O)O)c1 | -0.025% (inactive) | -8.31 | 8.28
O=C1N[C@H](c2ccccc2)COCc2cn(nn2)CC[C@@H]1Cc1ccc(Cl)cc1 | -6.57% (inactive) | -14.5 | 7.94
C[C@@H]1CC=CC[C@H](c2ccc(F)cc2)NC(=O)[C@@H](Cc2ccccc2)N(C)C(=O)c2ccccc2O1 (mixture of isomers) | -2.82% (inactive) | -1.88 | -0.938
CC(C)OC(=O)N(C)C[C@@H]1OCc2ccccc2-c2c(n(C)c3ccccc23)C(=O)N([C@H](C)CO)C[C@H]1C | -4.14% (inactive) | -0.897 | -3.24
COCC(=O)N(C[C@H]1N[C@H](CO)[C@H]1c1ccc(C2=CCCCC2)cc1)C(C)C | 2.12% (inactive) | 3.71 | -1.6
CC(C)NC(=O)N1C[C@@H]2[C@H](c3ccccc31)[C@H](CO)N2C(=O)C1CCCC1 | -2.38% (inactive) | -1.49 | -0.893
CN1C(=O)c2cc(NC(=O)c3ccc(Cl)cc3)ccc2OC[C@@H]2O[C@@H](CC(=O)O)CC[C@H]21 | 3.27% (inactive) | 2.43 | 0.834
CCCNC(=O)N(C)C[C@H]1Oc2ncc(-c3ccc(C(=O)N(C)C)cc3)cc2C(=O)N([C@@H](C)CO)C[C@@H]1C | -0.44% (inactive) | 5.7 | -6.14
C[C@@H]1CCCCO[C@H](CN(C)Cc2ccc(C(=O)Nc3ccccc3N)cc2)[C@H](C)CN([C@H](C)CO)C(=O)c2cc(N(C)C)ccc2O1 | 1.16% (inactive) | 0.261 | 0.898
COc1ccc(S(=O)(=O)Nc2ccc3c(c2)C(=O)N([C@@H](C)CO)C[C@@H](C)[C@H](CN(C)C(=O)CCC(F)(F)F)OCCCC[C@H](C)O3)cc1 | -0.224% (inactive) | 1.87 | -2.09
O=C(C[C@@H]1CC[C@H]2[C@@H](COC[C@@H](O)CN2C(=O)Nc2ccc(Cl)cc2)O1)NC1Cc2ccccc2C1 | 3.16% (inactive) | 10.4 | -7.28
CN1C(=O)c2cc(NS(=O)(=O)c3ccc(Cl)cc3)ccc2OC[C@H]2O[C@@H](CC(=O)O)CC[C@H]21 | 2.17% (inactive) | -0.461 | 2.63
N#Cc1ccc(-c2ccc(C3[C@@H]4CN(S(=O)(=O)c5ccc(F)cc5)C[C@H]3N4)cc2)cc1 (some centres not stated) | -15.8% (active) | 11.7 | -27.5
CCC(=O)N1CC2(C1)[C@@H](c1ccc(-c3ccc(C#N)cc3)cc1)[C@H](CO)N2C(C)=O | 10.1% (inactive) | -1.24 | 11.4
O=C(C[C@H]1CC[C@@H]2[C@H](COC[C@H](O)CN2S(=O)(=O)c2ccccc2)O1)N1CCOCC1 | 7.87% (inactive) | 8.06 | -0.196
COc1ccc2c3c(n(C)c2c1)[C@H](CO)N(Cc1ccc(F)cc1)CC31CCN(C)CC1 | -2.1% (inactive) | 0.744 | -2.85
COc1ccc(NC(=O)Nc2ccc3c(c2)[C@@H]2C[C@@H](CC(=O)NCc4ccncc4)O[C@@H](CO)[C@@H]2O3)cc1 | -2.23% (inactive) | 2.02 | -4.25
CCCNC(=O)N1C[C@@H]2[C@H](c3ccccc31)[C@@H](CO)N2C(=O)NC(C)C | -3.62% (inactive) | 0.166 | -3.78
CC=Cc1ccc2n(c1=O)C[C@@H]1[C@@H](CO)[C@H](C(=O)NCCCN3CCOCC3)[C@H]2N1Cc1cocn1 (mixture of isomers) | -1.75% (inactive) | 4.32 | -6.07

Compound | activity change, negative = inhibition | activity change, negative = inhibition [1] [%] | Gaussia minus Italica difference [%]
CCCNC(=O)[C@@H]1[C@@H](CO)[C@@H]2Cn3c(cccc3=O)[C@H]1N2C(=O)C1CCC1 | -0.71% (inactive) | 1.58 | -2.29
O=C(c1ccccc1F)N1C[C@@H]2[C@H](c3ccccc31)[C@H](CO)N2C(=O)C1CCCC1 | 1.9% (inactive) | 3.72 | -1.83
COc1cccc(C#Cc2ccc3c(c2)[C@@H]2[C@@H](CCN2S(=O)(=O)c2ccc(C)cc2)[C@@H](CO)N3)c1 | 8.73% (inactive) | 11.9 | -3.21
O=C(C[C@@H]1C[C@H]2c3cc(NC(=O)Nc4ccccc4F)ccc3O[C@H]2[C@@H](CO)O1)NCc1ccncc1 | -1.77% (inactive) | 0.554 | -2.32
O=C(CN1CCOCC1)N1CCCCN2[C@H](CO)[C@H](c3ccc(Br)cc3)[C@H]2C1 | 9.07% (inactive) | -4.46 | 13.5
N#C[C@H]1[C@@H](c2ccc(-c3ccccc3F)cc2)[C@H](CO)N1C(=O)c1ccccn1 | 2.62% (inactive) | 1.69 | 0.933
CCCNC(=O)N1[C@H](CO)[C@@H]2c3ccccc3N(C(=O)C3CCOCC3)C[C@@H]21 | -1.95% (inactive) | -0.682 | -1.27
C[C@H](O)C#Cc1ccc([C@@H]2[C@H](CO)N3CCCCN(CC4CC4)C[C@@H]23)cc1 | 4.25% (inactive) | 9.01 | -4.76
CC(C)CN(C[C@@H]1N[C@@H](CO)[C@H]1c1ccccc1)C(=O)CN(C)C | 0.487% (inactive) | 0.95 | -0.462
COc1ccc(S(=O)(=O)N2CC[C@@H]3[C@@H](CO)Nc4ccc(C#Cc5cccnc5)cc4[C@@H]32)cc1 | 2.41% (inactive) | -7.96 | 10.4
CCNC(=O)C[C@@H]1CC[C@@H]2[C@H](COC[C@H](O)CN2S(=O)(=O)c2ccc(Oc3ccccc3)cc2)O1 | 1.12% (inactive) | 2.14 | -1.02
C/C=C/c1ccc([C@H]2[C@@H](CO)N(S(C)(=O)=O)[C@@H]2CN(C)C(=O)CC)cc1 | -5.98% (inactive) | -3.34 | -2.63
CC=Cc1ccc2n(c1=O)C[C@@H]1[C@@H](CO)[C@H](C(=O)N(C)C)N(CC3CCOCC3)[C@H]21 (mixture of isomers) | 3.1% (inactive) | 6.26 | -3.17
C[C@H](CO)N1C[C@H](C)[C@H](CN(C)C(=O)CCN(C)C)OCc2ccccc2-c2c(n(C)c3ccccc23)C1=O | 0.0892% (inactive) | 6.32 | -6.23
CNC[C@H]1Oc2ncc(C#Cc3ccccc3F)cc2C(=O)N([C@H](C)CO)C[C@H]1C | -2.73% (inactive) | -1.01 | -1.72
CCCNC(=O)C[C@@H]1CC[C@H]2[C@H](COc3ccc(NS(=O)(=O)c4ccccc4C)cc3C(=O)N2C)O1 | 1.9% (inactive) | 7.5 | -5.61
CNC(=O)C[C@@H]1CC[C@H]2[C@H](COc3ccc(NC(=O)C4CC4)cc3C(=O)N2C)O1 | 2.13% (inactive) | -0.014 | 2.15
CN(C)C(=O)C[C@@H]1C[C@H]2c3cc(NC(=O)Nc4ccccc4F)ccc3O[C@H]2[C@@H](CO)O1 | 1.79% (inactive) | 4.62 | -2.83
CC(C)[C@@H]1COCn2nncc2CCCC(=O)N1 | -6.02% (inactive) | 7.14 | -13.2

From PubChem BioAssay AID1224904 (Broad Institute, 2016)
